The values below come from PubChem BioAssay (EPA / NIEHS).

Inconclusive results are not listed. Where a structure was tested more than once in an assay, its records may differ in their call. The source made the active and inactive calls. The calls were made as follows, unless noted: active = hit-call score of the fitted dose curve at least 0.9, where 1 is the maximum; inconclusive = response in the unintended direction; inactive = score below 0.9.

Experiment [1] in a line: ATG_XTT_Cytotoxicity: Cytotoxicity Assessment in the Attagene TRANS-FACTORIAL HepG2 Assay (AID 2283584). In outline:
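HepG2 human liver cells, transiently transfected with multiple GAL4-UAS reporter units, were dosed and read at 24 h by XTT as cell number. Loss of signal was fitted relative to DMSO negative control baseline.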

Read-out in experiment [2]: X-box binding protein 1 (XBP1), XBP1 (gene 7494)
In words: LTEA_HepaRG_XBP1: Life Technologies and Expression Analysis (LTEA) Assay for X-box binding protein 1 (XBP1) using HepaRG (AID 2283540; active = hit-call score of the fitted dose curve at least 0.9, where 1 is the maximum; inactive = score below 0.9). The following applies: mRNA level, 48 h; actives raise or lower the signal. In outline: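 Differentiated human HepaRG cells in serum-free induction medium were exposed in duplicate for 48 h to eight half-log concentrations up to 100 uM in 0.5% DMSO. XBP1 mRNA was quantified by qRT-PCR, normalised to ACTB, GAPDH and POLR2A, with bidirectional fitting against DMSO.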

The nature of experiment [3]: LTEA_HepaRG_LDH_cytotoxicity: Cytotoxicity Assessment in the Life Technologies and Expression Analysis (LTEA) Assay (AID 2283563). The method, boiled down: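 Differentiated human HepaRG cells, plated 48 h beforehand, were switched to serum-free induction medium and exposed for 48 h to eight half-log concentrations (top 100 uM) in 0.5% DMSO. LDH was measured in spent medium; activity was fitted relative to DMSO vehicle.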

Experiment [4] can be described thus: TOX21_p53_BLA_p2_viability: Viability Assessment in the Tox21 HCT-116 p53 Agonism Beta-lactamase Assay, Phase 2 (AID 2283591).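 Also: compound exposure lasted 16 h at 37 °C; actives lower the ATP signal meaning cytotoxicity.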 In outline: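 HCT-116 p53-bla cells (4000/well) rested 5 h at 37C, then received compounds in DMSO (217-fold dilution) for 16 h at 37C, 5% CO2. After the CCF4 read, CellTiter-Glo was added; ATP luminescence was read after 30 min at room temperature.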

The target in experiment [5] is Cellular tumor antigen p53 (Homo sapiens) (UniProt P04637). In words: TOX21_p53_BLA_p2_ratio: Tox21 HCT-116 p53 Agonism Beta-lactamase Assay, Ratio, Phase 2 (AID 2283592). The method, boiled down: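 HCT116 cells carrying a p53-responsive beta-lactamase reporter were plated, incubated 5 h at 37C, then dosed with compounds in DMSO (217-fold dilution) for 16 h. CCF4-AM substrate was added for 2 h at room temperature; the 460/530 nm emission ratio gave gain-of-signal activity relative to DMSO.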

Experiment [6] can be described thus: TOX21_p53_BLA_p3_viability: Viability Assessment in the Tox21 HCT-116 p53 Agonism Beta-lactamase Assay, Phase 3 (AID 2283593).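 Also: cells exposed to compound for 16 h before reading.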 In outline: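 HCT-116 cells (4000/well) rested 5 h at 37C, then got DMSO compounds by pin tool (217-fold dilution) for 16 h at 37C, 5% CO2. After the bla read, CellTiter-Glo was added and luminescence read at 30 min, room temperature.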

In experiment [7] the target is Cellular tumor antigen p53 (Homo sapiens) (UniProt P04637). In words: TOX21_p53_BLA_p3_ratio: Tox21 HCT-116 p53 Agonism Beta-lactamase Assay, Ratio, Phase 3 (AID 2283596). In outline: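 HCT116 p53-bla cells (4000/well) given compound in DMSO (217-fold dilution) after 5 h, incubated 16 h at 37C. CCF4-AM substrate 2 h at room temperature; 460/530 nm emission ratio, gain fitted against DMSO.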

A short description of experiment [8]: TOX21_p53_BLA_p4_viability: Viability Assessment in the Tox21 HCT-116 p53 Agonism Beta-lactamase Assay, Phase 4 (AID 2283597).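 Also: hits lower the luminescence signal meaning cytotoxicity.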 The method, boiled down: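 HCT116 p53-bla cells (4000/well) rested 5 h at 37C, then received compounds in DMSO (217-fold dilution) for 16 h at 37C, 5% CO2. CellTiter-Glo was added after the CCF4-AM read, and luminescence was read after 30 min at room temperature.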

The target in experiment [9] is Cellular tumor antigen p53 (Homo sapiens) (UniProt P04637). In words: TOX21_p53_BLA_p5_ratio: Tox21 HCT-116 p53 Agonism Beta-lactamase Assay, Ratio, Phase 5 (AID 2283599). The method, boiled down: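 HCT-116 cells carrying a p53-inducible beta-lactamase reporter were seeded at 4000 cells/well and dosed after 5 h with compound in DMSO (217-fold dilution). After 16 h at 37C, CCF4-AM substrate was added for 2 h, and the 460/530 nm emission ratio was scored as gain-of-signal versus DMSO.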

Experiment [10] is described as follows: TOX21_p53_BLA_p5_viability: Viability Assessment in the Tox21 HCT-116 p53 Agonism Beta-lactamase Assay, Phase 5 (AID 2283600). In outline: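 Cells were plated at 4000/well, rested 5 h at 37C, then given compounds in DMSO (217-fold dilution) for 16 h at 37C, 5% CO2. Following the CCF4-AM beta-lactamase read, CellTiter-Glo was added and luminescence was read after 30 min at room temperature.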

Experiment [11] concerns the target Cellular tumor antigen p53 (Homo sapiens) (UniProt P04637). As to the kind of experiment: TOX21_p53_BLA_p4_ratio: Tox21 HCT-116 p53 Agonism Beta-lactamase Assay, Ratio, Phase 4 (AID 2283601). The method, boiled down: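 HCT116 cells carrying an inducible beta-lactamase reporter were plated at 4000 cells/well, rested 5 h, then exposed to compounds in DMSO (217-fold dilution) for 16 h at 37C. CCF4-AM substrate was loaded 2 h at room temperature; 460/530 nm emission ratio scored gain-of-signal versus DMSO.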

Experiment [12] in a line: Tanguay_ZF_120hpf_MORT_legacy: (Legacy) Oregon State University Tanguay Lab 120 Hour Post-fertilization zebrafish Assay for Mortality (AID 2283633). The method, boiled down: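 Dechorionated Tropical 5D wild-type zebrafish embryos, one per well from 6 hpf, were statically exposed at 28C in the dark until 120 hpf (0.64% DMSO final). Mortality was scored as present/absent by brightfield microscopy, fitted positively versus DMSO.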

Experiment [13] is described as follows: Tanguay_ZF_120hpf_YSE_legacy: (Legacy) Oregon State University Tanguay Lab 120 Hour Post-fertilization zebrafish Assay for Yolk Sac Edema (AID 2283634). The method, boiled down: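 Tropical 5D wild-type embryos, dechorionated with pronase at 4 hpf, were exposed singly from 6 hpf to 120 hpf under static, sealed, dark conditions at 28C with 0.64% DMSO final. Yolk sac edema was scored present/absent by brightfield microscopy.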

Experiment [14] is described as follows: Tanguay_ZF_120hpf_AXIS_legacy: (Legacy) Oregon State University Tanguay Lab 120 Hour Post-fertilization zebrafish Assay for Body Axis Malformation (AID 2283635).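 Also: potency for an increased fraction of larvae scored with body axis malformation.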 The method, boiled down:
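Tropical 5D wild-type zebrafish embryos, dechorionated with pronase at 4 hpf, were placed singly in wells at 6 hpf and exposed statically to test chemical (0.64% DMSO final) at 28C until 120 hpf, then scored by brightfield for body axis defects.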

Experiment [15] can be described thus: Tanguay_ZF_120hpf_EYE_legacy: (Legacy) Oregon State University Tanguay Lab 120 Hour Post-fertilization zebrafish Assay for Eye Malformation (AID 2283636).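 Also: binary presence or absence of eye malformation scored by brightfield in 120 hpf larvae.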 In outline:
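Dechorionated wild-type Tropical 5D zebrafish embryos were exposed statically from 6 hpf, one per well, to 120 hpf at 28C in sealed, foil-covered plates with 0.64% DMSO. Eye malformation was scored present/absent by brightfield microscopy against DMSO controls.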

The nature of experiment [16]: Tanguay_ZF_120hpf_SNOU_legacy: (Legacy) Oregon State University Tanguay Lab 120 Hour Post-fertilization zebrafish Assay for Snout Malformation (AID 2283637). The method, boiled down: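 Tropical 5D wild-type zebrafish embryos, dechorionated with pronase at 4 hpf, were exposed singly from 6 hpf to 120 hpf statically at 28C in 0.64% DMSO. Snout malformation was scored present/absent by brightfield microscopy, fitted against DMSO.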

The nature of experiment [17]: Tanguay_ZF_120hpf_JAW_legacy: (Legacy) Oregon State University Tanguay Lab 120 Hour Post-fertilization zebrafish Assay for Jaw Malformation (AID 2283638). The method, boiled down: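 Tropical 5D wild-type embryos, dechorionated with pronase at 4 hpf, were placed singly per well at 6 hpf and statically exposed at 28C until 120 hpf (0.64% DMSO final). Jaw malformation scored as present/absent by brightfield microscopy at 120 hpf, analyzed relative to DMSO.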

Experiment [18] can be described thus: Tanguay_ZF_120hpf_OTIC_legacy: (Legacy) Oregon State University Tanguay Lab 120 Hour Post-fertilization zebrafish Assay for Otic Vesicle Malformation (AID 2283639). In outline:
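Tropical 5D wild-type zebrafish embryos statically exposed in 0.64% DMSO at 28C until 120 hpf; 5uM trimethyltin chloride as positive control. Otic vesicle malformation scored present/absent by brightfield; dead embryos not scored; gain fitted versus DMSO.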

Experiment [19] in a line: Tanguay_ZF_120hpf_PE_legacy: (Legacy) Oregon State University Tanguay Lab 120 Hour Post-fertilization zebrafish Assay for Pericardial Edema (AID 2283640). The method, boiled down:
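Tropical 5D wild-type zebrafish embryos were exposed statically to 120 hpf at 28C, sealed and foil-covered, in 0.64% DMSO final. Pericardial edema was scored present/absent by brightfield microscopy; dead embryos were not scored.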

Experiment [20] in a line: Tanguay_ZF_120hpf_BRAI_legacy: (Legacy) Oregon State University Tanguay Lab 120 Hour Post-fertilization zebrafish Assay for Brain Malformation (AID 2283641). In outline:
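Tropical 5D wild-type zebrafish embryos were exposed statically in sealed, foil-covered plates at 28C until 120 hpf, with 0.64% (vol/vol) final DMSO. Brain malformation was scored present/absent by brightfield microscopy, relative to DMSO baseline.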

Cellular tumor antigen p53 (Homo sapiens), sequence (P04637 whole entry, looked up): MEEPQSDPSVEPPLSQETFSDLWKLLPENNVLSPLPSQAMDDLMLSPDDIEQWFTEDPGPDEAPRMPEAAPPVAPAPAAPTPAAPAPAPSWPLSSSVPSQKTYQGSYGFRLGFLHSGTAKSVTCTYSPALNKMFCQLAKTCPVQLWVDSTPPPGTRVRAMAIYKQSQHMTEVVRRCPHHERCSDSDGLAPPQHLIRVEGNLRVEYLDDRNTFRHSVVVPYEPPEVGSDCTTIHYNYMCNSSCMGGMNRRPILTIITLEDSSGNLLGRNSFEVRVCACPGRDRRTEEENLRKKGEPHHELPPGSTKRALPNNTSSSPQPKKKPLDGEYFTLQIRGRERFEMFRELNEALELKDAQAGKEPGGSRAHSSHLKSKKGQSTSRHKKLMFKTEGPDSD

As for `CCCCCCC(C)Nc1ccc(Nc2ccccc2)cc1` (stereo not given), the result in experiment [1] was inactive. Turning to `OC[C@H]1O[C@@H]2O[C@H]3[C@H](O)[C@@H](O)[C@@H](O[C@H]4[C@H](O)[C@@H](O)[C@@H](O[C@H]5[C@H](O)[C@@H](O)[C@@H](O[C@H]6[C@H](O)[C@@H](O)[C@@H](O[C@H]7[C@H](O)[C@@H](O)[C@@H](O[C@H]8[C@H](O)[C@@H](O)[C@@H](O[C@H]9[C@H](O)[C@@H](O)[C@@H](O[C@H]1[C@H](O)[C@H]2O)O[C@@H]9CO)O[C@@H]8CO)O[C@@H]7CO)O[C@@H]6CO)O[C@@H]5CO)O[C@@H]4CO)O[C@@H]3CO`, the compound was classed as inactive in experiment [1].

Regarding `CCCCCCCC/C=C\CCCCCCCC(=O)OCC`, in experiment [1], the outcome was inactive.

As to `Clc1cc(Cl)c(-c2c(Cl)c(Cl)cc(Cl)c2Cl)cc1Cl`, the compound was called inactive in [1]. The same measure, in the same setting: as for `C=C(C)[C@@H]1CC=C(C)C(=O)C1`, the entry is “inactive”; as for `C=C(C)C1CC=C(C)C(=O)C1` (stereo not given), “inactive”. The same measure, in the same setting: as for `COc1ccc(CCO)cc1`, the entry is “inactive”; as for `Oc1ccc2cc(SSc3ccc4cc(O)ccc4c3)ccc2c1`, “inactive”; as for `C=C(C)[C@H]1CC=C(C)C(=O)C1`, “inactive”. Same read-out and setting: the value for `CCCCOCC` was “inactive”. As to `Nc1ccc(Cl)c([N+](=O)[O-])c1`, the compound was classed as inactive in experiment [1]. Same read-out and setting: the value for `CC=Cc1ccc(OC)c(OC)c1` was “inactive”.

Consider `CS(=O)(=O)OCCCCOS(C)(=O)=O`, for which the call in [2], in experiment [3], in experiment [1], in [4], in [5] and in [6] was inactive. Also, the outcome in experiment [7], in [8], in experiment [9], in [10], in experiment [11] and in [12] was inactive. Moreover, the outcome in experiment [13], in experiment [15], in experiment [16], in experiment [17], in [18] and in [19] was inactive. Besides, the call in experiment [20] was inactive. Besides, the AC50 (usually the concentration giving half of the maximal activity seen) was 0.0231 nM (active) in experiment [6] and 38.7 µM (active) in experiment [14]. For `CC/C=C\CC/C=C/CO`, the compound was classed as inactive in experiment [1].

With `CN(C)c1ccncc1`, in experiment [1], the outcome was inactive. Same read-out and setting: the value for `CCCC(O)C(O)CO` (stereo not given) was “inactive”.

`CCCCCCCCCCCCS(=O)(=O)Cl`: the call in experiment [1] was inactive. The same measure, in the same setting: as for `C=CC(C)C#N` (stereo not given), the entry is “inactive”; as for `CCCCCCC(C)(C)S`, “inactive”. On the same count and under the same terms, the value for `O=C1OC(=O)c2c(Br)c(Br)c(Br)c(Br)c21` was “inactive”. Same read-out and setting: as for `ClC(c1ccccc1)(c1ccccc1)c1ccccc1`, the entry is “inactive”; as for `COC(=O)c1ccc([N+](=O)[O-])cc1`, “inactive”; as for `CCC(=O)OCCOc1ccccc1`, “inactive”. For the compound `C=CC(=C)CCCC(C)(C)OC(C)=O`, in experiment [1], the compound was classed as inactive. As for `CC(C)(N=C=O)c1cccc(C(C)(C)N=C=O)c1`, the compound was classed as inactive in experiment [1].
